Screens deposited in PubChem BioAssay by National Center for Advancing Translational Sciences (NCATS).
ALDH1A1 block: inhibitors of human aldehyde dehydrogenase 1A1 | 220,000 compounds, 7.3% hits | Potency, µM (series often up to 75.3 µM), for inactives: at the highest dose activity, negative = inhibition, actives largely listed as inhibitors | P00352 | Purified ALDH1A1, NADH fluorescence, propionaldehyde substrate | AID 1030; active means well fitted inhibition curve with a large enough effect, not every such curve was filed as active; inconclusive means small, poorly fitted or top-dose-only effect, or another doubt; inactive means no such curve, though single readings can be large or run the other way;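 further: potency means the concentration at half of the fitted maximal effect; plate controls were no enzyme wells and a reference inhibitor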
NPSR antag: antagonists of human neuropeptide S receptor cAMP signaling | Q6W5P4 | CHO-NPSR cells, cAMP TR-FRET, antagonist mode | Potency, µM (top dose mostly 38.3 µM), without a hit: top-dose activity change, negative = inhibition, hits mostly inhibitors | 220,000 compounds, 1% hits | AID 1461; further: potency means the concentration at half of the fitted maximal effect; nearly all actives have a fitted effect of over 50% in size
IMPase Li cell: membrane-permeable IMPase blocker, potentiated with lithium; 210,000 compounds, 0.35% hits; Potency, µM (top dose mostly 59.4 µM), inactives show at the top dose activity, negative = IMPase inhibition, usual class: inhibitors; AID 1457; CHO-M1 cells, IP1 TR-FRET (IP-One), carbachol + lithium;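 further: IP1 builds up when IMPase is blocked and the TR-FRET signal falls; potency means the concentration at half of the fitted maximal effect; plate controls were basal vehicle for no effect and high inhibitor control for full effect; nearly all actives have a fitted effect of over 50% in size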
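Readout is a homogeneous TR-FRET IP1 immunoassay (Ex 320, Em 665 and 620), where raised cytosolic IP1 lowers signal. Cells were CHO-M1 treated 30 min at 37C with test compounds plus a little lithium; AC50 values came from Hill-equation fitting.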
ALOX12 inhib: inhibitors of human 12-lipoxygenase (ALOX12); P18054; purified 12-hLO, xylenol orange hydroperoxide absorbance; Potency, µM (titrated, usually from 57.1 µM), for inactives: at the highest dose activity change, negative = inhibition, usual class: inhibitors; 150,000 compounds, 0.12% hits; further: potency means the concentration at half of the fitted maximal effect; nearly all actives have a fitted effect of over 55% in size
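150 nM 12hLO, 25 mM Hepes pH 7.0 + 0.01% Triton X-100; cpd preinc 15 min RT; 40 uM arachidonic acid, 30 min RT; Fe-XO 30 min; A573/A405 ratio as read-out.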
HPGD block: blocks human HPGD enzyme activity | purified HPGD, NADH fluorescence kinetic, PGE2 substrate | Potency, µM, without a hit: at the highest dose activity change, negative = inhibition, actives largely listed as inhibitors | 150,000 compounds, 4.3% hits | AID 894; active means well fitted inhibition curve with a large enough effect, not every such curve was filed as active; inconclusive means small, poorly fitted or top-dose-only effect, or another doubt; inactive means no such curve, though single readings can be large or run the other way; further: potency means the concentration at half of the fitted maximal effect
Target sequence (P15428 whole entry, looked up): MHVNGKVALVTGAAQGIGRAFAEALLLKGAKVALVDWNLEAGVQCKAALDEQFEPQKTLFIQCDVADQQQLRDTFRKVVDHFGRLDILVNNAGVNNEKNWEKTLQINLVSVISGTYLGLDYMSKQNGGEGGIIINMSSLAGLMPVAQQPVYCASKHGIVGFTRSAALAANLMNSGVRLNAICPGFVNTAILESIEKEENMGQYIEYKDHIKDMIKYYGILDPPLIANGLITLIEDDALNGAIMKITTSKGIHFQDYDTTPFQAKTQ
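NADH formation kinetics: reaction with 30 uM PGE2 and 1 mM NAD+ (final), 20 nM enzyme, Tris-HCl pH 8 with Tween 20, after 15 min compound preincubation at room temperature. Fluorescence change, last versus first of five reads.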
IMPase cell inh: cell-permeable inhibitors of inositol monophosphatase (IMPase) | P97697 | CHO-M1 cells, IP1 accumulation, HTRF TR-FRET ratio | inhibition (IP1 accumulation), % at 46.1 µM | 120,000 tested, under 10 active; active means well fitted curve in the direction sought with a large enough effect in the signal ratio, not every such curve was filed as active; inconclusive means small, poorly fitted or top-dose-only effect, or a change in a side signal; inactive means no such curve, though single readings can be large or run the other way; the % refers to the signal ratio;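 further: cells stimulated with carbachol in lithium chloride buffer; plate controls were DMSO basal wells for no effect and reference inhibitor wells for full effect; higher means more IMPase inhibition seen as more IP1 and lower FRET ratio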
Target sequence (P97697 whole entry, looked up): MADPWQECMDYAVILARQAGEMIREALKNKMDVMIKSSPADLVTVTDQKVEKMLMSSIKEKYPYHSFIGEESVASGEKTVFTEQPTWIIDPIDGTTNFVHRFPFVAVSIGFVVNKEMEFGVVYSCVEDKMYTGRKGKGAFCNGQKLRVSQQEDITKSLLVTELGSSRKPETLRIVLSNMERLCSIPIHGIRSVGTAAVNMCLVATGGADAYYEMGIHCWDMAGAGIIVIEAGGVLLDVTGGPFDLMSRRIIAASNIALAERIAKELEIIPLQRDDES
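CHO-M1 cells (CHO stably expressing M1 receptor), compound up to 46 uM final, stimulated with carbachol (50 uM as added) in buffer with 50mM LiCl, pH 7.4, 30 min at 37C. Cytosolic IP1 read by TR-FRET; AC50 from Hill fits.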
Numbers without * were called inactive; ? = inconclusive; / = no result shown; [ ] = another dose, or the depositor's remark. Most compounds without a hit are left out; they make up all but 8.9% or so of the library. Unless noted, the call rests on the fitted dose curve; in most records, active means well fitted curve in the direction sought with a large enough effect; inconclusive means small, poorly fitted or top-dose-only effect, or another doubt; inactive means no such curve, though single readings can be large; an effect the other way counts as inactive or inconclusive. Unless noted, on the % scale 0 is the no-effect control and ±100 the full control effect.

SMILES	ALDH1A1 block	NPSR antag	IMPase Li cell	ALOX12 inhib	HPGD block	IMPase cell inh
Cc1ccc(S(=O)(=O)N2CCOCC2)cc1NC(=O)CN1CCN(c2ccc(O)cc2)CC1	?	-2%	3%	-5%	5%	/
O=C(Nc1ccccc1)Nc1ccc(Cl)c([N+](=O)[O-])c1	-3%	-31%	14%	-17%	-6%	/
CCOC(=O)c1c(NC(N)=O)sc(C)c1C	-12%	2%[46.1 µM]	-5%[38.3 µM]	-5%	-5%	-3
Oc1ccc(Br)cc1C=Nc1ccc2c3c(cccc13)CC2	?	-52%	-9%	-7%	?	/
O=C(c1cc2ccccc2c(=O)o1)N1CCc2ccccc2C1	2%	-13%[46.1 µM]	0%[38.3 µM]	-6%	25µM*	-2
CCOc1cc(C=O)ccc1OCC(=O)NC(C)(C)C	?	-5%	4%	/	/	/
CCc1ccc(-c2csc(NC(=O)C3CC(=O)N(c4ccc5c(c4)OCCO5)C3)n2)cc1 (configuration not stated)	4%	-16%	-2%	-2%	-10%	/
Cc1cccc2cc(CN(Cc3ccc(F)cc3)Cc3nnnn3C3CCCC3)c(=O)[nH]c12	14µM*	?	8%[38.3 µM]	-2%	7%	0
COc1ccccc1-c1cc(C(=O)NC(C)C)no1	?	-17%[46.1 µM]	-9%[38.3 µM]	2%	?	0
O=C1C2CC=C(Cl)CC2C(=O)N1CC1Cc2ccccc2CO1 (configuration not stated)	22µM*	6%[46.1 µM]	10%[38.3 µM]	-21%	22µM*	-9
O=C(Cn1cnc2c(nnn2Cc2ccc(Cl)cc2)c1=O)N1CCCc2ccccc21	22µM*	-7%[46.1 µM]	10%	2%	-15%	-9
Cc1ccc(-c2noc(C3CCN(S(=O)(=O)c4ccc5c(c4)OCCO5)CC3)n2)o1	28µM*	3%[7.67 µM]	2%[38.3 µM]	-3%	-3%	18
CCc1c(C)nc(Nc2nc(C)c3cc(OC)ccc3n2)[nH]c1=O	?	-17%[46.1 µM]	/	-8%	/	15
COc1ccccc1C(=O)Nc1ccc(S(=O)(=O)N2CCc3ccccc32)cc1	?	-19%[46.1 µM]	17%[38.3 µM]	2%	-20%	2
CC(C)(C)OC(=O)NCCC(=O)Oc1ccc2ccc(=O)oc2c1	?	0%[46.1 µM]	-28%[38.3 µM]	-4%	?	?
CC(=O)NNC(=O)c1sc(=S)n2c1[nH]c(=O)c1sccc12	3.5µM*	-15%	6%	/	/	/
COc1ccc(-c2ccc(SCC(=O)NCc3ccco3)nn2)cc1	2%	14%[7.67 µM]	5%[38.3 µM]	0%	-16%	7
O=C1CC(N2CCN(C3CC(=O)N(CCc4ccccc4)C3=O)CC2)C(=O)N1CCc1ccccc1 (configuration not stated)	-22%	3%[46.1 µM]	8%[38.3 µM]	-1%	-4%	-10
CCN(CC)CCOc1ccc(/C(=C(/Cl)c2ccccc2)c2ccccc2)cc1	-7%	10µM*	20%	/	/	/
CCc1c(C)nc(SCC(=O)Nc2ccc(Br)cc2)[nH]c1=O	4%	-7%[46.1 µM]	-8%[38.3 µM]	-5%	14µM*	-7
CN(C)c1ccc(C(=S)NCc2ccco2)cc1	5µM*	-8%[46.1 µM]	22%[38.3 µM]	-5%	?	-4
Cc1cnn(-c2nc(-c3ccccc3)cc(-c3ccccc3)n2)c1	2%	?	18%	/	/	/
COc1ccc(NC(=S)N(CCC(C)C)C(C)c2ccncc2)cc1 (configuration not stated)	/	-19%	/	/	/	/
COc1ccc(NC(=O)CSc2nc3c(c(=O)n2-c2ccccc2OC)SCC3)cc1	11µM*	-24%[46.1 µM]	17%[38.3 µM]	-14%	-5%	-3
CCN(CC)c1ccc(C2NCC(c3ccc([N+](=O)[O-])cc3)O2)cc1 (configuration not stated)	0.28µM*	-11%[46.1 µM]	-6%	2%	-11%	5
SMILES	ALDH1A1 block	NPSR antag	IMPase Li cell	ALOX12 inhib	HPGD block	IMPase cell inh
Cc1ccc2c(c1)N(CCC(=O)NC1CC1)C(=O)C(C)O2 (configuration not stated)	?	0%[46.1 µM]	-9%[38.3 µM]	-2%	-21%	1
CCn1c(SCC(=O)N2CCCCC2)nc2c(c1=O)SC(C)C2 (configuration not stated)	22µM*	-3%[46.1 µM]	36%[38.3 µM]	7%	-19%	?
CCOC(=O)CN1C(=O)C(O)(CC(=O)c2ccco2)c2ccccc21 (configuration not stated)	0.16µM*	1%[46.1 µM]	-11%[38.3 µM]	-1%	-9%	4
O=C(C[n+]1ccsc1)c1ccccc1	?	10%	1%	-2%	-6%	/
COC(=O)c1ccc(C23CC2(C(NP(=O)(c2ccccc2)c2ccccc2)c2ccccc2)C3)cc1 (configuration not stated)	32µM*	/	9%	-12%	-19%	/
COc1cccc(C(=O)NN2C(=O)C3C4C=CC(O4)C3C2=O)c1 (configuration not stated)	14µM*	4%[46.1 µM]	15%[38.3 µM]	-4%	2%	5
CC(=O)Nc1nc(SCc2ccc(Cl)cc2Cl)n[nH]1	-3%	-21%[46.1 µM]	-4%[38.3 µM]	-1%	1%	1
c1cncc(-c2cccnc2)c1	?	-2%[46.1 µM]	14µM*	0%	-13%	-2
O=C1C(Cl)=C(Nc2ccc(S(=O)(=O)Nc3ccccn3)cc2)C(=O)c2ccccc21	0.63µM*	/	9%	?	2.8µM*	/
Cc1ccc(NC(=O)CNC2CCS(=O)(=O)C2)cc1C (configuration not stated)	16µM*	9%	10%	/	/	/
CCN(CC)c1ccc(/C=N/NC(=O)c2ccco2)cc1	10µM*	-19%	13%	0%	-29%	/
Cc1nn(C(C)C(=O)NC2C(=O)N3C(C(=O)O)=C(CSc4nnnn4C)CSC23)cc1Cl (configuration not stated)	?	12%	-6%	/	/	/
CC(C)c1ccc(NC(=O)C(c2ccccc2)N(Cc2ccco2)C(=O)CC2NC(=O)NC2=O)cc1 (configuration not stated)	7.9µM*	-11%	-4%	/	/	/
CN=c1sc2ccccc2n1CC(O)COCc1ccco1 (configuration not stated)	-2%	-4%[46.1 µM]	-13%[38.3 µM]	1%	-7%	1
CCOC(=O)c1c(N)sc(N)c1C(=O)OCC	1.8µM*	2%	13%	-22%	8.9µM*	/
CCCCOC(=O)c1ccc(NC(=S)NC(=O)c2c(Cl)cnn2C)cc1	?	-17%[46.1 µM]	18%[38.3 µM]	-5%	-26%	-6
O=C(CCl)Nc1ccccc1Sc1ccccc1	4µM*	-15%[46.1 µM]	8%[38.3 µM]	-1%	-8%	3
CCCNC(=O)c1ccc(CN2CCc3ccccc3C2)cc1	-3%	3%[46.1 µM]	13%	-1%	-28%	/
Cc1cc(C(=O)c2ccc(C(C)(C)C)cc2)c(NC(=O)CCl)s1	11µM*	-38%	11%	-3%	4%	-6
Cn1c(C(=O)OCC(=O)NCc2cccs2)cc2sccc21	-7%	18%[46.1 µM]	14µM*	-2%	-21%	?
